Molecules are shown by their SMILES. Active and inactive are the calls of the source. No rule for the calls is given here. Some results are limits rather than exact numbers.
Potency is read from the fitted curve at half-maximal effect.

The test system of the test is HIV-1 nucleocapsid protein NCp7 (binding to TG oligonucleotide). Nature of the test: HIV Nucleocapsid (AID 346).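 Also: potency is for inhibitors that block NC binding and lower polarization.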 Conditions: HIV-1 NC / fluorescein-TGTGTGTG probe, fluorescence polarization. The essentials:
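10 nM TG4xF probe with 100 nM nucleocapsid protein in high-salt Hepes pH 7.5 (250mM NaCl) containing 1uM ZnCl2 and reducing agents. Compound inhibition of binding was read as fluorescein polarization after 1 hr at room temperature.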
In general terms: Polarisation of emitted light reports the rotation of a fluorescent probe.
In the case of `O=C(c1csnn1)N1CCC2(CCCN(c3ccccc3)C2)CC1`, the Potency was > 20 µM (inactive).
Turning to `Cc1nc2cnc(N(C)C)nc2n(C[C@H]2CCCO2)c1=O`, the Potency is > 20 µM (inactive).
On to `O=C(c1csnn1)N1CCC2(CC1)CCN(C(c1ccccc1)c1ccccc1)CC2`, for which the Potency is > 20 µM (inactive).
The figure for `O=c1c(-c2ccc(Cl)cc2)nc2cnc(N3CCOCC3)nc2n1CCc1ccccc1` is > 4 µM (inactive); for `COc1ccc(CNc2ncnc3ccc(-c4ccoc4)cc23)c(OC)c1` it is > 20 µM (inactive); for `FC(F)(F)c1ccccc1-c1cncnc1NCCc1cnc[nH]1` it is > 20 µM (inactive).
Regarding `CN1CCN(c2nc(-c3ccccc3C(F)(F)F)nc3ccccc23)CC1`, the Potency is > 20 µM (inactive).
With `COc1cccc(-c2nccc(-n3ccnc3)n2)c1`, the Potency was > 20 µM (inactive).
The figure for `COc1ccc(CNc2cc(-c3cccnc3)ncn2)c(OC)c1` is > 20 µM (inactive).
On to `O=C(c1csnn1)N1CCC2(CCCN(Cc3ccccc3)C2)CC1`, for which the Potency is > 20 µM (inactive).
Consider `Cn1c(=O)c(-c2ccc(F)c(F)c2)nc2cncnc21`, for which the Potency is > 4 µM (inactive).
Consider `CN(C)c1ccc(-c2ccc3ncnc(NCc4ccccc4)c3c2)cc1`, for which the Potency was > 20 µM (inactive).
As for `CN1CCN(c2ncc3ncc(=O)n(C[C@H]4CCCO4)c3n2)CC1`, the Potency was > 20 µM (inactive).
The figure for `COCCn1c(=O)c(C)nc2cnc(N3CCOCC3)nc21` is > 20 µM (inactive); for `CC(C)NC(=O)N1CC[C@@]2(CCCN(C(=O)c3ccco3)C2)C1` it is > 20 µM (inactive).
As to `CS(=O)(=O)N1CCC2(CCN(Cc3ccncc3)CC2)CC1`, the Potency is > 4 µM (inactive).
On to `COc1ccccc1-c1cc(NCc2cnc(C)cn2)ncn1`, for which the Potency is > 20 µM (inactive).
Turning to `COCCn1c(=O)c(-c2cc(F)cc(F)c2)nc2cnc(Oc3ccccc3)nc21`, the Potency is > 20 µM (inactive).
Regarding `O=c1c(-c2cccs2)nc2cnc(N3CCNCC3)nc2n1-c1ccccc1`, the Potency was 12.2 µM (inactive).
With `CN1CC[C@@]2(CCCN(C(=O)c3cccn3C)C2)C1`, the Potency is > 20 µM (inactive).
The figure for `Cn1cccc1C(=O)N1CCC2(CC1)CN(C(c1ccccc1)c1ccccc1)C2` is > 20 µM (inactive); for `COc1ccc(C(=O)N2CCC3(CCCN(Cc4nccs4)C3)CC2)cc1` it is > 20 µM (inactive); for `Cc1noc(C)c1C(=O)N1CCC2(CC1)CN(C(=O)Nc1cccc(F)c1)C2` it is > 20 µM (inactive).
As for `CN1CCN(c2ncc3nc(-c4ccccc4)c(=O)n(C)c3n2)CC1`, the Potency is > 20 µM (inactive).
As to `COc1ccc(Oc2ncc3nc(-c4ccccc4)c(=O)n(C[C@H]4CCCO4)c3n2)cc1`, the Potency was > 20 µM (inactive).
Turning to `CN1CCN(c2ncc3nc(-c4cccc(C#N)c4)c(=O)n(Cc4ccc(F)cc4)c3n2)CC1`, the Potency is > 20 µM (inactive).
Take `O=c1c(-c2cccc(Cl)c2)nc2cncnc2n1C1CC1`: the Potency was > 20 µM (inactive).
Regarding `Cc1ccccc1-c1ccc2ncnc(-n3ccnc3)c2c1`, the Potency was > 20 µM (inactive).
Regarding `COc1cccc(Cn2c(=O)c(-c3cc(F)cc(F)c3)nc3cnc(N(C)C)nc32)c1`, the Potency is > 4 µM (inactive).
The figure for `COCCn1c(=O)c(-c2ccc(Cl)cc2)nc2cnc(Oc3cccc(Cl)c3)nc21` is > 20 µM (inactive); for `O=C(c1cc(C(F)(F)F)cc(C(F)(F)F)c1)N1CCC2(CC1)CCN(c1ccccn1)CC2` it is > 20 µM (inactive).
With `CCNc1ncc2nc(-c3ccc(F)cc3)c(=O)n(Cc3ccc(F)cc3)c2n1`, the Potency is > 20 µM (inactive).
The figure for `O=C(c1cc(C(F)(F)F)cc(C(F)(F)F)c1)N1CCC2(CC1)CCN(c1ccncc1)CC2` is > 20 µM (inactive).
With `COc1ccc(-c2nc3cnc(N4CCNCC4)nc3n(Cc3cccs3)c2=O)cc1`, the Potency was > 20 µM (inactive).
With `O=C(Nc1ccccc1)N1CC[C@@]2(CCCN(C(=O)c3cnccn3)C2)C1`, the Potency was > 20 µM (inactive).
As to `COCC(=O)N1CCC[C@@]2(CCN(C(=O)Nc3cccc(F)c3)C2)C1`, the Potency is > 20 µM (inactive).
Under `O=c1c(-c2ccc(F)cc2)nc2cnc(Nc3ccccc3)nc2n1Cc1cccs1` stands > 4 µM (inactive); under `CN(C)c1ncc2ncc(=O)n(C[C@H]3CCCO3)c2n1`, > 20 µM (inactive); under `CN(C)C(=O)c1ccc(-c2nc(N(C)C)c3ccccc3n2)cc1`, > 20 µM (inactive).
As to `COc1ccc2[nH]cc(CCNc3nc(-c4ccc(N(C)C)cc4)nc4ccccc34)c2c1`, the Potency is > 20 µM (inactive).

The record behind these values is PubChem BioAssay (NCATS).
